Source: PubChem BioAssay (EPA / NIEHS)
The source made the active and inactive calls. How the source made its calls: active means hit-call score of the fitted dose curve at least 0.9, where 1 is the maximum; inactive means score below 0.9.

Key:
[1] = target: Transcriptional activator Myb (Homo sapiens) (UniProt P10242); experiment: ATG_Myb_CIS: Attagene CIS-FACTORIAL HepG2 Assay for human Myeloblastosis (Myb) Proto-Oncogene Transcription Factor (AID 2282986); settings: HepG2 Attagene CIS-FACTORIAL Myb reporter transcription; actives raise or lower the signal
How it was run: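 Steps: transfect HepG2 with cis-regulated reporter units; dose with chemical for 24 h; isolate RNA, reverse-transcribe, PCR-amplify and FAM-label reporter sequences; digest with HpaI; resolve by capillary electrophoresis. Activity fitted in both directions relative to DMSO.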

[2] = target: Nuclear respiratory factor 1 (Homo sapiens) (UniProt Q16656); experiment: ATG_NRF1_CIS: Attagene CIS-FACTORIAL HepG2 Assay for human Nuclear Respiratory Factor 1 (NRF1) Orphan Gene (AID 2282987); settings: HepG2 NRF1 cis-element reporter, Attagene multiplex; actives raise or lower the signal
How it was run: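 Fluorescence intensity of labelled reporter cDNA fragments, resolved by capillary electrophoresis, served as readout for NRF1 cis-element activity. Transiently transfected HepG2 cells were dosed for 24 hours; activity in either direction was fitted against DMSO negative control.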

[3] = ATG_NFI_CIS: Attagene CIS-FACTORIAL HepG2 Assay for human Nuclear Factor I (NFI) (AID 2282989); settings: HepG2 cis-regulatory reporter, NFI response element transcription; actives raise or lower the signal
How it was run: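 Transient MRTU transfection of HepG2 → 24 h chemical dosing → total RNA, oligo(dT) RT → PCR, 6-FAM primer extension, HpaI cut → capillary electrophoresis. Endpoint fitted bidirectionally relative to DMSO.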

[4] = target: Myc proto-oncogene protein (Homo sapiens) (UniProt P01106); experiment: ATG_Myc_CIS: Attagene CIS-FACTORIAL HepG2 Assay for human Myelocytomatosis (Myc) Proto-Oncogene Transcription Factor (AID 2282990); settings: HepG2, Attagene cis-reporter transcription factor activity; actives raise or lower the signal
How it was run: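 DMSO-normalised, bidirectionally fitted reporter mRNA signal. HepG2 cells transfected with cis reporter constructs, treated 24 h; transcripts detected by RT-PCR, 6-FAM primer extension and CE.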

[5] = ATG_NF_kB_CIS: Attagene CIS-FACTORIAL HepG2 Assay for human Nuclear Factor Kappa B (NF-kB) (AID 2282991); settings: HepG2 Attagene cis-factorial NF-kB reporter mRNA; actives raise or lower the signal
How it was run: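 Endogenous transcription factor activity in HepG2 was captured via cis-regulated reporter constructs; after 24 h dosing, reporter mRNA was reverse-transcribed, amplified, fluorescently labelled and sized by capillary electrophoresis, with activity fitted bidirectionally relative to DMSO.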

[6] = ATG_NRF2_ARE_CIS: Attagene CIS-FACTORIAL HepG2 Assay for human Nuclear Factor Erythroid 2 Related Factor 2 (NFR2) response to Antioxidant Response Elements (ARE) (AID 2282992); settings: HepG2 Attagene ARE/NRF2 reporter, transcription factor activity; actives raise or lower the signal;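 on AC50: reporter mRNA level measured by RT-PCR and capillary electrophoresis fluorescence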
How it was run: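 Cis-factorial assay: transfected HepG2 reporter library, 24 h dosing, mRNA readout via RT-PCR/CE; DMSO-referenced bidirectional analysis.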

[7] = ATG_Oct_MLP_CIS: Attagene CIS-FACTORIAL HepG2 Assay for human Octamer-Binding Transcription Factor (Oct) (AID 2282993); settings: HepG2 Attagene cis-factorial Oct reporter, mRNA; actives raise or lower the signal
How it was run: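 Transient MRTU transfection of HepG2 → 24 h compound treatment → RNA isolation, reverse transcription, PCR → 6-FAM primer extension, HpaI digest → capillary electrophoresis. Activity fitted both directions against DMSO.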

[8] = target: Cellular tumor antigen p53 (Homo sapiens) (UniProt P04637); experiment: ATG_p53_CIS: Attagene CIS-FACTORIAL HepG2 Assay for human p53 Transcription Factor (AID 2282994); settings: HepG2 p53 cis-element reporter, Attagene mRNA; actives raise or lower the signal
How it was run: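 Using HepG2 hepatoma cells carrying cis-acting multiplexed reporters, mRNA induction is detected after a 24 h exposure. Gain- and loss-of-signal responses are fitted relative to DMSO-treated cells.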

[9] = BSK_3C_TissueFactor: BioMAP Diversity Plus: 3C Assay for Tissue Factor Biomarker Activity (AID 2282997); settings: BioMAP 3C HUVEC, tissue factor biomarker readout; actives raise or lower the signal
How it was run: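 ELISA read-out of Tissue Factor levels on human umbilical vein endothelium collected 24 h after chemical dosing. Gain or loss of signal was fitted relative to DMSO.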

[10] = BSK_3C_uPAR: BioMAP Diversity Plus: 3C Assay for Urokinase-type plasminogen activator receptor (uPAR) Biomarker Activity (AID 2282998); settings: BioMAP 3C HUVEC, uPAR biomarker ELISA; actives raise or lower the signal
How it was run: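 ELISA readout of uPAR on human vascular endothelium (umbilical vein primary cells), taken 24 h after chemical dosing. Increases and decreases are both fitted relative to DMSO vehicle.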

Measured: AC50

Chain of Nuclear respiratory factor 1 (Homo sapiens) (Q16656 whole entry, looked up, the tested form may be a part): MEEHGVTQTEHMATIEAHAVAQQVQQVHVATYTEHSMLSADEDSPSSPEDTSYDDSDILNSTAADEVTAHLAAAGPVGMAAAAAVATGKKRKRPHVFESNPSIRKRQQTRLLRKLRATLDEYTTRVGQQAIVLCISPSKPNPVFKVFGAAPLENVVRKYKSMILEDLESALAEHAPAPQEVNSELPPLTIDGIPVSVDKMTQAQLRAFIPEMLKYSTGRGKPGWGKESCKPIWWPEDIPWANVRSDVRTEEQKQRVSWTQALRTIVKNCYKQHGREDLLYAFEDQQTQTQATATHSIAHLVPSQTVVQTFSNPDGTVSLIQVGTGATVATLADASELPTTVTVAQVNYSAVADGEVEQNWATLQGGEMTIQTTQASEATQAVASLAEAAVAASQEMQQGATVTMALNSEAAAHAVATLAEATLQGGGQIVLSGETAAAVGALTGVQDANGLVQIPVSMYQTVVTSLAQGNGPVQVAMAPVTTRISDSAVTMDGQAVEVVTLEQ
Chain of Myc proto-oncogene protein (Homo sapiens) (P01106 whole entry, looked up): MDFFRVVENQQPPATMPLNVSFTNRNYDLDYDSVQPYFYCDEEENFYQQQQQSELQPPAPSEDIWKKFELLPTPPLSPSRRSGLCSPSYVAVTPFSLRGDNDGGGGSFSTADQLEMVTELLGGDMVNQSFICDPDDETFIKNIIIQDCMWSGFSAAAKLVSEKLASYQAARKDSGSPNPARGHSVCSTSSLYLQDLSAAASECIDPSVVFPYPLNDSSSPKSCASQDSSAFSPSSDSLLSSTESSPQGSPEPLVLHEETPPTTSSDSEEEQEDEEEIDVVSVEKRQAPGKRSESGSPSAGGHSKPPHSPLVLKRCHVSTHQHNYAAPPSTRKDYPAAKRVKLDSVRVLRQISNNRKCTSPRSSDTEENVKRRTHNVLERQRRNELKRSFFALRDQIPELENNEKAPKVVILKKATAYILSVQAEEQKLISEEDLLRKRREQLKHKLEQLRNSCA
Chain of Cellular tumor antigen p53 (Homo sapiens) (P04637 whole entry, looked up): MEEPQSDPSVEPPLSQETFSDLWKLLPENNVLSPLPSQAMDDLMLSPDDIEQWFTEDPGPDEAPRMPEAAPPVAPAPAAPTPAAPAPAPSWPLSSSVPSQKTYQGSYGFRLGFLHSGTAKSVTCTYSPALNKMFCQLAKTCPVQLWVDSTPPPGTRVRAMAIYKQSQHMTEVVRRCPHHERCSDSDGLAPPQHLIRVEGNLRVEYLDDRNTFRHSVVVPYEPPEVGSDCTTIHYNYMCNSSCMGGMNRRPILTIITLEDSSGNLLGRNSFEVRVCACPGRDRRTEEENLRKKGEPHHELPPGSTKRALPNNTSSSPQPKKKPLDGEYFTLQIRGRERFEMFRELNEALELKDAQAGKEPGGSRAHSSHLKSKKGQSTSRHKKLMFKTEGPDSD
Chain of Transcriptional activator Myb (Homo sapiens) (P10242 whole entry, looked up): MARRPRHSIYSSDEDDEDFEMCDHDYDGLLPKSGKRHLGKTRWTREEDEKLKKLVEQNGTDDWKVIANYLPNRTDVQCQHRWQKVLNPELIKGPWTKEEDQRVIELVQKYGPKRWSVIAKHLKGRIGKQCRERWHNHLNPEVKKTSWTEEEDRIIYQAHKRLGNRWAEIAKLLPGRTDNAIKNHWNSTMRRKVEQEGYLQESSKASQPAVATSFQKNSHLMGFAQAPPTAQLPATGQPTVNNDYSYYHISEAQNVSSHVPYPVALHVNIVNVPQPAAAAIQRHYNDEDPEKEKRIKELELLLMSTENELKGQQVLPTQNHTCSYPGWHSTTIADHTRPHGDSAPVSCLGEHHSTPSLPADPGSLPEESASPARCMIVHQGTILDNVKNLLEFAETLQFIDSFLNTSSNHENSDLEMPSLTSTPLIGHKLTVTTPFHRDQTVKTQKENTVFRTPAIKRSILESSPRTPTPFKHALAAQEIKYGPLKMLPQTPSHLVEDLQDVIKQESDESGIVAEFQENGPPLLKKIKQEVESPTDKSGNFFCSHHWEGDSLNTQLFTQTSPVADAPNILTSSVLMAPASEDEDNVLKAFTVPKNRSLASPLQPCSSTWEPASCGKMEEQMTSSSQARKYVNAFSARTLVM

OCC(F)(F)OC(F)(F)C(F)(F)OC(F)(F)CO
inactive: [1] | [2] | [3] | [4] | [5] | [6] | [7] | [8] | [9] | [10]

CCOP(=S)(Oc1ccc([N+](=O)[O-])cc1)c1ccccc1 (stereo not drawn)
inactive: [1] | [2] | [3] | [4] | [5] | [7] | [9] | [10]
active: [6] 7.75 µM

Cc1ccc(C(=O)Cl)cc1
inactive: [1] | [2] | [3] | [4] | [5] | [6] | [8]

Cc1ccc(N)cc1N
inactive: [1] | [2] | [3] | [4] | [5] | [6] | [7] | [8] | [9] | [10]

CCCCN(CCCC)SN(C)C(=O)Oc1cccc2c1OC(C)(C)C2
inactive: [1] | [2] | [3] | [4] | [5] | [7]
active: [6] 31.6 µM | [9] 20 µM | [10] 32.3 µM

COP(N)(=S)OC
inactive: [1] | [2] | [3] | [4] | [5] | [6] | [7] | [8] | [9] | [10]

O=S1(=O)OCC2C(CO1)C1(Cl)C(Cl)=C(Cl)C2(Cl)C1(Cl)Cl (stereo not drawn)
active: [3] 178 µM | [4] 172 µM | [5] 8.15 µM | [6] 44.5 µM | [7] 170 µM | [8] 18.3 µM | [10] 20 µM
inactive: [1] | [2] | [9]

CCOc1ccc(C(C)(C)COCc2cccc(Oc3ccccc3)c2)cc1
inactive: [1] | [2] | [3] | [4] | [5] | [6] | [7] | [8] | [9] | [10]

CN(C)C(=O)Cl
inactive: [1] | [2] | [3] | [4] | [5] | [6] | [7] | [9] | [10]

O=c1ssc(Cl)c1Cl
inactive: [1] | [3] | [8]
active: [2] 33.4 µM | [4] 33.4 µM | [5] 45 µM | [6] 1.08 µM | [7] 51.6 µM | [9] 5.68 µM | [10] 6.09 µM

CCCCC(CC)COC(=O)c1c(Br)c(Br)c(Br)c(Br)c1C(=O)OCC(CC)CCCC (stereo not drawn)
inactive: [1] | [2] | [3] | [4] | [5] | [6] | [8] | [9] | [10]

O=P(OCC(Br)CBr)(OCC(Br)CBr)OCC(Br)CBr (stereo not drawn)
active: [2] 18.6 µM | [6] 23.4 µM | [10] 17.4 µM
inactive: [1] | [3] | [4] | [5] | [7] | [8] | [9]

ClC1=C(Cl)C2(Cl)C3C(Cl)C(Cl)CC3C1(Cl)C2(Cl)Cl (stereo not drawn)
inactive: [1] | [2] | [3] | [4] | [5] | [8]
active: [6] 14.8 µM | [9] 30.3 µM | [10] 35.8 µM

CC(C)(C)OOC(C)(C)C
inactive: [1] | [2] | [3] | [4] | [5] | [6] | [7] | [8] | [9] | [10]

C/C(=N\NC(=O)Nc1cc(F)cc(F)c1)c1ncccc1C(=O)O
inactive: [1] | [2] | [3] | [4] | [5] | [6] | [8]

O=P1(N(CCCl)CCCl)NCCCO1 (stereo not drawn)
inactive: [1] | [2] | [3] | [4] | [5] | [6] | [8] | [9] | [10]

CCOC(=O)c1ccccc1C(=O)OCC
inactive: [1] | [2] | [3] | [4] | [5] | [6] | [7] | [8] | [9] | [10]

N#Cc1cc([N+](=O)[O-])ccc1N
active: [6] 27.2 µM | [9] 0.706 µM
inactive: [1] | [2] | [3] | [4] | [5] | [7] | [8] | [10]
